S1P4 antag: S1P4 receptor antagonists, primary screen, cell-based; Sphingosine 1-phosphate receptor 4 (Homo sapiens), O95977; S1P4-expressing cells, antagonist mode, reporter read-out; inhibition, % at 4.98 µM; actives 0.26% (n = 220,000); in the data active = inhibition above about 29%
Target sequence (O95977 whole entry, looked up): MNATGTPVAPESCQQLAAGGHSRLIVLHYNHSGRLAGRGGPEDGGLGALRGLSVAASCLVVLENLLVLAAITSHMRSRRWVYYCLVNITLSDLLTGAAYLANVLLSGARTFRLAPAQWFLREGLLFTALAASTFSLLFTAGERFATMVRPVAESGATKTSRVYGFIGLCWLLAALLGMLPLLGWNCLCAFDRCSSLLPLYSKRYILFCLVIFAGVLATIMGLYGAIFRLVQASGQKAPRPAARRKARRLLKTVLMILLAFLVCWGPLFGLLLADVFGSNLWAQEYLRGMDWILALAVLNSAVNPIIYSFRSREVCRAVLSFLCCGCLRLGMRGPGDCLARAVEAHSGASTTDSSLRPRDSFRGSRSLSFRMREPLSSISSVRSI
CHOP inhibitor: inhibitors of CHOP promoter induction, primary screen, cell-based, unfolded protein response, luciferase reporter; CHO-K1 CHOP-promoter luciferase, tunicamycin-induced, 15-18 h; inhibition, % at 10 µM; actives 3.8% (n = 220,000);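 active = compounds that reduced the stress-induced luciferase reporter signal by more than about 70% of percent inhibition, limit read from the data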
Hsp70 activator: Hsp70 transcriptional activators, primary screen, cell-based, HeLa, Hsp70 promoter luciferase, luminescence, 10 µM | actives 0.04% (n = 200,000) | activation, % at 10 µM | HeLa Hsp70 promoter luciferase reporter; scaled: vehicle 0, proteasome-inhibitor control 100%;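 active = activation above the mean across all tested compounds plus 3 SD, cutoff set per campaign, cut at about 5.5% in these data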
S1P4 agonist: S1P4 receptor agonists, primary screen, cell-based. Sphingosine 1-phosphate receptor 4 (Homo sapiens), O95977. S1P4-expressing cell line, agonist reporter assay. activation, % at 4.98 µM. actives 0.35% (n = 220,000); in the data active = activation above about 11%
A number is an active result; 0 = inactive; - = not tested or not shown. In the library only some 4.2% were active in any assay of this set; here they are far more common.

SMILES | S1P4 antag | CHOP inhibitor | Hsp70 activator | S1P4 agonist
COCCn1c(C)cc(C2=NNC(=Nc3ccc(Cl)cc3Cl)SC2)c1C | 0 | 0 | 0 | 0
COc1ccc(NC(=O)c2nc(SC)ncc2Cl)cc1 | 0 | 0 | - | 0
CCCCn1nnnc1NCc1cccnc1 | 0 | 0 | 0 | 0
O=C1OCC/C1=C\c1ccc2c(c1)OCO2 | 0 | 0 | - | 0
Clc1cccc(-c2ccnc3nc(-n4cccc4)nn23)c1 | 0 | 75.8 | 0 | 0
CCOc1ccc(C(=O)NC(=S)N(Cc2ccccc2)Cc2ccccc2)cc1 | 0 | 0 | 0 | 0
CSc1ccc(C2C(C#N)=C(N)Oc3c2ccc(=O)c2c(C)oc(C)c32)cc1 (stereo unspecified) | 0 | 83 | 0 | 0
COc1cc(O)c(CC=C(C)C)c(O)c1C(=O)CCc1ccc(O)cc1 | - | 88.6 | - | -
c1ccc(OCCCc2nc(-c3ccncc3)no2)cc1 | 0 | 89.6 | 0 | 0
CCC(C)Oc1cccc(C(=O)Nc2ccccc2N2CCOCC2)c1 (stereo unspecified) | 0 | 75 | 0 | 0
NC(=O)C1(NC(=O)[C@@H]2CC3(CC(c4cccc(NC(=O)[C@@H]5CCC(=O)N5)c4)=NO3)CN2C(=O)c2cnccn2)CC1 (stereo partly specified) | 0 | 0 | 0 | 0
CCOc1ccc2oc(C(=O)OCC(=O)NC(=O)NC3CCCC3)c(C)c2c1 | 0 | 72.6 | 0 | 0
COc1ccc(/C=N/Nc2cc(N3CCCC3)nc(N3CCCC3)n2)cc1 | 0 | 0 | 0 | 0
COc1cccc(C(=O)NN2c3ccccc3CCc3ccccc32)c1 | 0 | 92.0 | 0 | 0
CN(C)CCNc1oc(-c2ccccc2F)nc1C#N | 0 | 0 | 0 | 0
CCCCCCNS(=O)(=O)c1ccc(Cl)s1 | 0 | 87 | 0 | 0
CCc1ccc(/C=C2\SC(=S)N(CCCC(=O)Nc3nccs3)C2=O)cc1 | 0 | 78 | 0 | 0
Cc1ccc(C)c(SCC(=O)OC/C(O)=C(\C#N)c2nc3ccccc3[nH]2)c1 | 0 | 95.0 | 0 | 0
Cc1cc(C)nc(NS(=O)(=O)c2ccc(NC(=O)C3COc4ccccc4O3)cc2)n1 (stereo unspecified) | 0 | 0 | 0 | 0
CC(C(=O)NCCc1nc2ccccc2[nH]1)n1cc([N+](=O)[O-])cn1 (stereo unspecified) | 0 | 0 | 0 | 0
O=c1[nH]cnc2c1sc1nc3c(c(-c4ccc(Cl)cc4)c12)CCC3 | 0 | 85.4 | 0 | 0
N/C(Cc1ccc([N+](=O)[O-])cc1)=N\OC(=O)C(c1ccccc1)c1ccccc1 | 0 | 83.4 | 0 | 0
C/C(=N\NC(=O)CC1(C)OCCO1)c1cccs1 | 0 | 0 | 0 | 0
Cc1c(NC(=O)COC(=O)C2(c3ccccc3F)CCCC2)c(=O)n(-c2ccccc2)n1C | 0 | 0 | 0 | 0
CC(=O)c1sc(NC(=O)COc2ccc(C(C)C)c(C)c2)nc1C | 0 | 77 | 0 | 0
SMILES | S1P4 antag | CHOP inhibitor | Hsp70 activator | S1P4 agonist
Fc1ccccc1NC(=S)N(CCN1CCCCC1)Cc1ccco1 | 0 | 0 | 0 | 0
O=C(NO)c1ccc(C(=O)N(C2CCCCC2)C2CCCCC2)cc1 | 0 | 0 | 0 | 0
CCOC(=O)C1=C(C)NC(=S)NC1c1ccc(-c2cccc(Cl)c2C)o1 (stereo unspecified) | 0 | 75.2 | 0 | 0
O=C1CSC(=Nc2ccccc2[N+](=O)[O-])N1 | 0 | 0 | 0 | 0
COc1ccc(/C=C/C(=O)Oc2ccc(C)c(C)c2)cc1OC | 0 | 0 | 0 | 0
Cc1cc(O)c(-c2cc(C(=O)Nc3ccc(S(=O)(=O)N4CCOCC4)cc3)[nH]n2)cc1C | 0 | 87.3 | 0 | 0
FC(F)(F)c1cccc(N2CCN(C(=S)NC3CCCC3)CC2)c1 | 0 | 81 | 0 | 0
O=C(c1ccccc1)N(Cc1ccccc1)c1ccccn1 | 0 | 0 | 0 | 0
Cc1ccc(-n2ncc3c(=O)n(CC(=O)N4CCN(c5ccccc5)CC4)cnc32)cc1 | 0 | 82.2 | 0 | 0
Cn1c(/C=C(\C#N)C(N)=S)ccc1-c1ccc(Br)cc1 | 0 | 0 | 0 | 0
CN(C)S(=O)(=O)c1ccc(C(=O)NCC2(N3CCCCC3)CCCCC2)cc1 | 0 | 0 | 0 | 0
COc1ccc(/C=N/N=C(\N)c2nonc2N)cc1 | 0 | 0 | 0 | 0
CC1CCc2nc(NC(=O)CN3CCN(Cc4ccc5c(c4)OCO5)CC3)sc2C1 (stereo unspecified) | 0 | 82 | 0 | 0
CCc1ccc(-c2nc(C(N)=O)c3[nH]c(=O)n(-c4ccccc4OC)c3n2)cc1 | 0 | 72 | 0 | 0
CC1CCc2nc(NC(=O)Nc3ccc4c(c3)OCO4)sc2C1 (stereo unspecified) | 0 | 84 | 0 | 0
CC(=O)c1c(C)[nH]c(C(=O)COc2cc(C)ccc2C(C)C)c1C | 0 | 83.2 | 0 | 0
COCc1cc(C)nc(SCC(=O)Nc2cccc(C)c2C)c1C#N | 0 | 0 | 0 | 0
O=C(O)c1ccccc1Cc1nc2cc(Cl)ccc2c(=O)[nH]1 | 0 | 0 | 0 | 0
O=C(COC(=O)CC12CC3CC(CC(C3)C1)C2)Nc1ncc(Cl)cc1Cl | 0 | 77 | 0 | 0
S=C(NNc1ccnc2cc(Cl)ccc12)Nc1ccccc1Cl | 0 | 95.7 | 0 | 0
CCN(CC(=O)Nc1ccc2c(c1)CCC2)Cc1nc2ccccc2c(=O)[nH]1 | 0 | 71.4 | 0 | 0
CC(C)Cn1c(N)c(C(=O)CCl)c(=O)n(C)c1=O | 0 | 0 | 0 | 0
Cc1ccc(OCC(=O)N(C)CCc2ccccn2)cc1 | 0 | - | 0 | 0
C/C(CC(=O)NC(C)C)=N\NC(=O)COc1cc(C)c(Br)cc1Br | 0 | 0 | 0 | 0
CC1(C)Cc2ccccc2/C(=C/C(=O)N2CCCCCC2)N1 | 0 | 0 | 0 | 0
SMILES | S1P4 antag | CHOP inhibitor | Hsp70 activator | S1P4 agonist
Cc1cc(CC(C)C)n(-c2nc3ccccc3c(=O)n2OCc2ccccc2)n1 | 0 | 73.9 | 0 | 0
CC(=O)c1ccc(N2CCN(C(=O)c3cc(-c4ccc5c(c4)OCO5)nc4ccccc34)CC2)cc1 | 0 | 0 | 0 | 0
N#C/C(=C/c1ccc(CNC(=O)C(=O)Nc2cc(Cl)cc(Cl)c2)o1)C(=O)NCc1cccnc1 | 0 | 82.0 | 0 | 0
CCN(CC)CCNC(=O)c1ccc(N2CCCCC2)c(NS(=O)(=O)c2ccc(C)cc2)c1 | 0 | 72 | 0 | 0
CCOC(=O)CSc1nc2ccccc2n1CC(=O)N(C(C)C)C(C)C | 0 | 0 | 0 | 0
CCc1ccc(OCC(=O)N/N=C(\C)c2ccccc2OC(F)F)cc1 | 0 | 0 | 0 | 0
CC(C)=C1C2CCC1C1C(=O)N(NC(=O)COc3ccc(Cl)c(C)c3)C(=O)C21 (stereo unspecified) | 0 | 71.3 | 0 | 0
O=C(Nc1ccc(S(=O)(=O)NC2CCCCC2)cc1)c1ccc(Br)o1 | 0 | 82.8 | 0 | 0
CCOC(=O)C1(CCC(C)C)CC(CSc2nc3ccccc3[nH]2)OC1=O (stereo unspecified) | 0 | 89.3 | 0 | 0
CCc1ccc(NC(=O)CSc2nc3cc(C(=O)OC)ccc3c(=O)n2CC2CCCO2)cc1 (stereo unspecified) | 0 | 93.6 | 0 | 0

High-throughput results deposited in PubChem BioAssay by several laboratories.
